# Hits are enriched below; roughly 9.3% of the tested compounds scored in any of these assays.
# ELG1 genotox – inducers of genotoxicity in HEK293T ELG1-luciferase cells | actives 1.3% (n = 330,000) | Potency, µM (titrated, usually from 46 µM), for inactives: at the top dose activity change, positive = activation, most hits filed as activators | HEK293T ELG1-luciferase reporter, luminescence, 16 h; further: % of control where 0% means no effect; nearly all actives have a fitted effect of over 60% in size
#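 HEK293T cells expressing luciferase-tagged ELG1 were treated with compound or DMSO for 16 hr at 37°C. Luciferase activity was then read after 30 min with ONE-Glo at room temperature; rising signal flags genetic stress.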
# SMN2 splice up – increases expression of the SMN2 splice variant; Potency, µM (top dose mostly 46.1 µM), for the others: at the highest dose activity change, positive = activation, hits mostly activators; actives 2.8% (n = 210,000); HEK293 SMN2-luciferase splicing reporter, luminescence, 30-36 h; AID 1458; further: % of control where 0% means no effect; nearly all actives have a fitted effect of over 55% in size
#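 qHTS luciferase splicing reporter: luminescence rises when SMN2 exon 7 is included in transfected HEK293 cells. Compound exposure lasted 30-36 h at 37C, with 4.5 mM final sodium butyrate as control, followed by a ONE-Glo read.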
# FLuc counter – firefly luciferase modulation, counter-screen for miR-21 project; P08659; purified FLuc, Km substrates, luminescence inhibition; Potency, µM (highest dose often 57.5 µM), for inactives: at the top dose activity change, negative = inhibition, hits mostly inhibitors; actives 6.9% (n = 360,000); AID 588342;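 further: plate controls were vehicle for no effect and reference inhibitor for full effect; nearly all actives have a fitted effect of over 55% in size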
# Target sequence (P08659 whole entry, looked up): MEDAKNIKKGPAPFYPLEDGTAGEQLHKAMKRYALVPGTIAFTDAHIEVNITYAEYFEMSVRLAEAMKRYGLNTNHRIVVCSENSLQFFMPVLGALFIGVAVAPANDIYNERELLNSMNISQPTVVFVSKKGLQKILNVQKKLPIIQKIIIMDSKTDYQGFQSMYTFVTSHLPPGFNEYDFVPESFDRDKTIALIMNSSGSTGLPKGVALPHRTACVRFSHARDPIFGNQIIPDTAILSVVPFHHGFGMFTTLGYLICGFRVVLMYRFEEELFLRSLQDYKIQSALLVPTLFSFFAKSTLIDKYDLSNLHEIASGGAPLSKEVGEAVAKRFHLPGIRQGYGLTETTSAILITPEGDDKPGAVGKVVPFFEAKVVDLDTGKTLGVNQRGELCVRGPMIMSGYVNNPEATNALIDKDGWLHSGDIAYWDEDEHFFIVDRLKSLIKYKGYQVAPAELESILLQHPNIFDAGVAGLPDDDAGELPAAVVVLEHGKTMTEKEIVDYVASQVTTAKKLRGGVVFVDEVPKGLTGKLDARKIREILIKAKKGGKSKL
#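 Purified P. pyralis luciferase, 10 nM final, with Km-level 10 uM D-luciferin and 10 uM ATP in 50 mM Tris acetate pH 7.5, 10 mM Mg acetate, 0.01% Tween-20, 0.05% BSA; 6-point qHTS titration about 60 µM downward; luminescence read.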
# ELG1 DNA repair – ELG1-dependent DNA repair inhibition; AID 504467; Potency, µM (doses to about 46.1 µM), inactives show at the highest dose activity change, negative = inhibition, hits mostly inhibitors; actives 2.3% (n = 330,000); HEK293T ELG1-luciferase reporter, luminescence, 16 h; DNA damage induced by 5-fluorouridine; further: on the % scale 0 is the no-effect control and ±100 the full control effect; nearly all actives have a fitted effect of over 55% in size
#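 Luminescence from the luciferase reporter, measured 30 min after ONE-Glo reagent at room temperature, was the read-out. Beforehand, 2,000 cells per well were exposed for 16 hr at 37 °C to 5-fluorouridine together with compound or vehicle.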
# Rab9 promoter act – activates the Rab9 promoter. Huh7 Rab9 promoter-luciferase reporter, luminescence, 24 h. Potency, µM (highest dose often 9.22 µM), for the others: at the highest dose activation, negative = inhibition, actives largely listed as activators. actives 2.8% (n = 320,000). AID 485297; further: % of control where 0% means no effect; nearly all actives have a fitted effect of over 60% in size
#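 Rab9 promoter-driven luciferase in stably transfected Huh7 cells; 1500 cells/well rested 2 h, exposed to compound in DMSO for 24 h at 37 °C, 5% CO2. Luminescence read 10 min after adding luciferase reagent at ambient temperature.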
# NPC1 prom act – activates the NPC1 promoter; Huh7 NPC1 promoter luciferase reporter, 24 h; Potency, µM (doses to about 9.22 µM), for the others: top-dose activation, most hits filed as activators; actives 2.4% (n = 320,000); AID 485313; further: % of control where 0% means no effect; nearly all actives have a fitted effect of over 60% in size
#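 Compounds in DMSO were transferred onto Huh7 NPC1-luciferase reporter cells pre-incubated 2 h; after 24 h at 37 °C, Amplite reagent was dispensed and luminescence recorded 10 min later.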
# * hit, by the source's call; ? = inconclusive; / = not tested or not shown; [ ] = another dose, or the depositor's remark. The call rests on the fitted dose curve; in most records, active means well fitted curve in the direction sought with a large enough effect; inconclusive means small, poorly fitted or top-dose-only effect, or another doubt; inactive means no such curve, though single readings can be large; an effect the other way counts as inactive or inconclusive. Potency means the concentration at half of the fitted maximal effect.
SMILES,ELG1 genotox,SMN2 splice up,FLuc counter,ELG1 DNA repair,Rab9 promoter act,NPC1 prom act
O=C1C(C=NCc2ccco2)=C(O)c2ccccc21,5.2µM*,?,6.7µM*,?,28%,21%
CC(=O)Nc1ccc(-c2nc3ccccc3c(=O)o2)cc1,-1%,/,2.7µM*,?,6%,0%
CCCCOC(=O)c1cc2c(cn1)[nH]c1ccccc12,/,18µM*,/,/,/,/
COc1ccc(/C=C/C(=O)Nc2ccccc2C(=O)O)cc1,?,4µM*,0.43µM*,?,3.2µM*,0.45µM*
Cc1ccc(OCC(=O)N2CCCc3ccccc32)cc1,2%,2%,?,?,13%,10%
O=C(/C=C/c1ccc(Cl)cc1Cl)Nc1cccc(S(=O)(=O)NC2=NCCCCC2)c1,6%,15%,2.4µM*,?,19%,22%
COc1ccc(-c2c(C)nn(-c3ccccc3)c2N)cc1,?,?,21µM*,?,?,?
COc1ccc(OC)c(NC(=O)C2CC(=O)N(CCc3ccccc3)C2)c1 (centres undefined),?,-18%,-5%,6%,-2%,-2%
COC(=O)c1ccc(OC(=O)c2ccccn2)cc1,-5%,28%,11µM*,0%,-6%,1%
Cn1cccc1/C=N/NC(=O)c1sc2ccccc2c1Cl,14%,0%,2.7µM*,?,?,?
CCc1ccc(/C(C)=N/NC(=O)c2ccccn2)cc1,5%,17%,?,?,1%,12%
CC(Sc1nnnn1C)C(=O)Nc1ccc(Oc2ccccc2)cc1 (centres undefined),-2%,-21%,-15%,-13%,-1%,1%
CCOC(=O)c1[nH]c(C)c(C(=O)N2CCc3c([nH]c4ccccc34)C2c2ccccn2)c1C (centres undefined),-5%,/,-3%,-7%,-7%,-8%
O=C1/C(=C/c2ccco2)Cc2ccccc21,?,-1%,13µM*,?,0%,-2%
COc1ccc(C(=O)NCC2OCCc3ccccc32)c(O)c1 (centres undefined),?,?,21µM*,?,?,28%
C=CCN(CC=C)C(=S)Nc1ccc(OC)c(OC)c1,6%,7%,-1%,-4%,-3%,0%
COc1ccccc1NC(=O)Nc1ccc(CC#N)cc1,?,/,21µM*,?,?,?
CC1CCCN(c2c3c(nc4ccccc24)CCCC3)C1 (centres undefined),-11%,/,0%,-28%,1%[1.84 µM],-5%
COc1cc(/C=C2\OC(=O)c3c(OC)cccc32)ccc1O,10µM*,-13%,3.4µM*,?,?,?
CCCN(C(=O)c1ccco1)c1nnc(-c2cccc(C)c2)s1,8%,/,17µM*,-1%,?,17%
O=C(c1cc(-c2ccc(Cl)cc2Cl)on1)N1CCCC1,2.9µM*,/,0.43µM*,?,1µM*,0.89µM*
O=C(CSc1nnc(CNC(=O)c2cccs2)o1)Nc1ccc2c(c1)OCO2,-2%,29%,-5%,-6%,-5%,-1%
O=C(C1=C[C@@H]2[C@H]3C(=O)N(c4ccccc4)C(=O)[C@H]3[C@@H](C(=O)c3ccc(Cl)cc3)N2C=C1)c1ccccc1,-1%,-5%,-1%,6%,-3%,-2%
CC1OC(OC2C(CO)OC(OC3C(CO)OC(O)C(O)C3O)C(O)C2O)C(O)C(O)C1N[C@@H]1C=C(CO)[C@@H](O)C(O)[C@H]1O (some centres undefined),1%,/,2%,10%,2%,2%
Cc1cccc(CS(=O)(=O)c2ncc(Cl)c(C(=O)Nc3nnc(C(C)C)s3)n2)c1,-19%,-5%,-20%,?,-73%,-57%
SMILES,ELG1 genotox,SMN2 splice up,FLuc counter,ELG1 DNA repair,Rab9 promoter act,NPC1 prom act
O=C(CSc1nnc2ccccn12)c1ccc2c(c1)OCCO2,2.9µM*,11µM*,4.8µM*,?,1µM*,1.1µM*
O=C(Nc1nc(-c2ccccc2)ns1)c1ccc(Cl)cc1,/,/,-6%,/,/,/
Cc1cc(C(=O)Nc2ccc(Cl)cc2)c(C)n1-c1ccccc1,?,/,0.048µM*,?,-28%,-24%
O=C(ONc1ccc(N=NC(=O)c2ccccc2O)cc1)c1ccccc1,10µM*,/,8.5µM*,?,4µM*,?
O=c1cc(-c2ccccc2)nc2cc(-c3ccc(F)cc3)[nH]n12,/,10%,?,/,/,/
CCc1ccc(-c2ccc(SCC(=O)NCC3CCCO3)nn2)cc1 (centres undefined),9%,14µM*,3.4µM*,?,?,?
O=C(N/N=C1\CC(c2ccccc2)Oc2ccccc21)c1ccc(O)cc1 (centres undefined),-10%,/,?,18µM*,2%,3%
Cc1ccc(OCC(=O)N/N=C2\CCOc3c(C)cccc32)cc1,-3%,-13%,?,7%,-2%,6%
FC(F)(F)c1ccc(Sc2nnc(-c3cccs3)n2CC2CCCO2)nc1 (centres undefined),-5%,-26%,4%,0%,-5%,-3%
CCC(CC)NC(=O)Nc1ccc(F)c(Cl)c1,-12%,13%,-5%,?,-4%,3%
CCOC(=O)c1cc(C(=O)Nc2cccc(C)c2)nn1C,?,13µM*,4.8µM*,?,1.4µM*,1.6µM*
O=C(COC(=O)C12CC3CC(CC(Br)(C3)C1)C2)Nc1cccc(S(=O)(=O)N2CCOCC2)c1,0%,/,/,16µM*,/,/
N#Cc1ccc(/C=C\c2nccc3c2[nH]c2ccccc23)cc1,6%,-13%,?,?,11%,?
Cc1ccnc(N/N=C/c2ccccc2)n1,?,13µM*,7.6µM*,?,1.3µM*,2.5µM*
CCCN1CCC(=O)N(CCSc2ccccc2)CC1,?,/,?,?,3.5µM*,2.8µM*
Cc1ccccc1C(=O)Nc1cccc(NC(=O)c2ccc(C(C)(C)C)cc2)c1,/,?,0.76µM*,/,/,/
Cc1cc(C(=O)Nc2cccc([N+](=O)[O-])c2)c(C)o1,0%,2%,-20%,2%,-1%,-5%
COc1ccc2c(c1)O[C@@H](c1ccc3c(c1)OCO3)[C@H](OC(=O)NCCOc1ccccc1)C2=O,/,1%,/,/,/,/
Cc1cccc(NC(=O)c2ccc(C(=O)c3ccccc3)cc2)n1,21µM*,/,9.5µM*,?,?,?
Cc1ccc(-n2ncc3c(NCCc4ccccc4)ncnc32)cc1,/,/,24µM*,/,/,/
COC(=O)N/N=C(\C)c1ccccc1Br,0%,-6%,-3%,20%,7%,-1%
